# HT1080-NT tox = qHTS for induction of synthetic lethality in tumor cells producing 2HG: qHTS for the HT-1080-NT fibrosarcoma cell line. HT-1080-NT fibrosarcoma viability, CellTiter-Glo ATP luminescence, 48 h. Potency, µM (top dose mostly 46.1 µM), inactives show at the top dose activity, negative = less viability, usual class: cytotoxic. 1.6% of 360,000 active. AID 686970, 2013;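 further: NT is the 2HG producing partner of a matched IDH1 knockdown line; 0% = DMSO-treated cells and -100% = media-only wells without cells; nearly all actives have a fitted effect of over 55% in size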
#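 A 48-hour cytotoxicity screen used HT-1080-NT cells plated 2 hours before compound delivery. ATP-based CellTiter-Glo luminescence measured viability, normalized to DMSO and no-cell controls.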
# KB-V1 cytotox = qHTS assay for MDR1-selective chemotherapeutics: Primary screen using the drug-selected MDR subline cells KB-V1; Potency, µM (highest dose often 46.1 µM), hits mostly cytotoxic; 3.4% of 400,000 active; KB-V1 MDR cells viability, CellTiter-Glo, 72 h; further: nearly all actives have a fitted effect of over 60% in size
#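 Compound-treated KB-V1 multidrug-resistant cells, 72 h, 37 degrees C; viability by CellTiter-Glo. Fitted qHTS curves give the values.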
# DT40 TDP1 no CPT = qHTS for Inhibitors of human tyrosyl-DNA phosphodiesterase 1 (TDP1): qHTS in cells in absence of CPT | DT40 Tdp1-/- hTDP1 cells, no CPT, ATP luminescence, 48 h | Potency, µM (doses to about 46.2 µM), for inactives: at the highest dose activity change, negative = growth inhibition, hits mostly inhibitors | 15% of 420,000 active | AID 686978, 2013; further: nearly all actives have a fitted effect of over 55% in size
#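 Compound effects on proliferation are scored in DT40 Tdp1-/-;hTDP1 cells in the absence of CPT. ATP levels (CellTiter-Glo luminescence) are recorded after a ≥48 hr, 37 °C incubation.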
# HT1080 IDH1KD tx = qHTS for induction of synthetic lethality in tumor cells producing 2HG: qHTS for the HT-1080-IDH1KD cell line. HT-1080 IDH1 knockdown viability, ATP luminescence, 48 h. Potency, µM (highest dose often 46.1 µM), for the others: at the top dose activity, negative = toxicity, hits mostly cytotoxic. 2% of 360,000 active;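 further: 0% = DMSO wells and -100% = cell-free medium wells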
#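 Viability of IDH1-knockdown HT-1080 fibrosarcoma cells was assessed by CellTiter-Glo after 48 h at 37 °C with titrated compound; concentration-effect curves were classified by fit quality and response size.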
# KB-3-1 tox = qHTS assay for MDR1-selective chemotherapeutics: Primary screen using the parental adenocarcinoma cell KB-3-1 | KB-3-1 viability, CellTiter-Glo ATP luminescence, 72 h | 1.4% of 400,000 active | Potency, µM (series often up to 46.1 µM), hits mostly cytotoxic; further: nearly all actives have a fitted effect of over 60% in size
#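 Here the drug-naive KB-3-1 line serves as comparator for MDR sub-line selectivity; cells received compound titrations, 72 h at 37 °C, then CellTiter-Glo readout.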
# TDP1 cell CPT = qHTS for Inhibitors of human tyrosyl-DNA phosphodiesterase 1 (TDP1): qHTS in cells in presence of CPT. chicken DT40 Tdp1-/-;hTDP1 cells + 20 nM CPT, ATP luminescence, 48 h. Potency, µM (doses to about 46.2 µM), without a hit: at the top dose activity change, negative = growth inhibition, hits mostly inhibitors. AID 686979, 2013. 12% of 420,000 active; further: nearly all actives have a fitted effect of over 55% in size
#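 Chicken DT40 Tdp1-/- cells stably complemented with human TDP1 were seeded at 400 cells/well in medium containing 20 nM camptothecin, exposed to pin-transferred compounds, and grown at 37 °C for at least 48 hr. Viability was read as ATP luminescence.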
# An asterisk follows results filed as active; i = inactive; u = inconclusive; x = not tested or not shown; [ ] = remark or other dose. A selection: hits, their analogues and other compounds. The true share with any hit is near 19%. The call rests on the fitted dose curve; in most records, active means well fitted curve in the direction sought with a large enough effect; inconclusive means small, poorly fitted or top-dose-only effect, or another doubt; inactive means no such curve, though single readings can be large; an effect the other way counts as inactive or inconclusive. Unless noted, on the % scale 0 is the no-effect control and ±100 the full control effect; potency means the concentration at half of the fitted maximal effect.
SMILES,HT1080-NT tox,KB-V1 cytotox,DT40 TDP1 no CPT,HT1080 IDH1KD tx,KB-3-1 tox,TDP1 cell CPT
O=C(NCCc1ccco1)C(=O)NCC1CCCN1S(=O)(=O)c1ccccc1 (configuration not stated),u,u,4.11µM*,u,u,11.6µM*
COc1ccc(NC(=O)C(CC(=O)O)Cc2ccc(Cl)cc2)cc1 (configuration not stated),5.4%,i,15.3%,1.9%,i,-2.3%
O=c1[nH]c(CCC2CCCC2)nc2ccccc12,0.3%,16.4µM*,-29.7%,-0.4%,i,u
CCc1ccc(NC(=O)Cn2nc(SC)c(S(=O)(=O)c3ccc(OC)cc3)c2N)cc1,x,u,-19.7%,x,i,-11.8%
Cc1ccccc1NC(=O)Cn1c(=O)n(Cc2ccc3c(c2)OCO3)c(=O)c2ccccc21,x,i,16.4µM*,x,i,-23.7%
Cc1onc(-c2ccccc2)c1C(=O)OCC(=O)Nc1ccc(Cl)cc1,-8.2%,i,u,-21.5%,i,u
CCCC(C)C(=O)Nc1ccc(S(=O)(=O)Nc2nccs2)cc1 (configuration not stated),-4.5%,i,-28.4%,-3.1%,i,4.4%
CC1CCCC(C)N1C(=S)SCC(=O)O (configuration not stated),u,i,-4.3%,10.7%,i,0.8%
CN1CCN(C(=O)c2ccc3c(c2)N(Cc2c(F)cccc2Cl)C(=O)c2ccccc2S3)CC1,x,i,23.1µM*,x,i,u
Cc1ccc([N+](=O)[O-])c(C(=O)N/N=C/c2cccs2)c1,-15.5%,i,u,-17.1%,i,u
CCCN1Cc2cccc(C(=O)Nc3ccc(-c4nc5ccccc5[nH]4)cc3)c2C1=O,-3.8%,i,18.4µM*,-0.1%,i,u
CCCc1ccc2oc(C(=O)NCCN3CCCC(O)C3)c(C)c2c1 (configuration not stated),u,i,u,23.1µM*,i,u
Cc1ccccc1NC(=O)COC(=O)c1ccc(C)c(S(=O)(=O)N2CCCCC2)c1,-1.1%,i,u,-8.2%,i,u
Cc1ccsc1CN(C)C(=O)CN1C(=O)NC(c2ccccc2)(c2ccccc2)C1=O,-2.0%,i,-15.5%,-0.2%,u,u
Cc1ccccc1OCCSc1nc2ccc(NC(=O)c3ccccc3)cc2s1,x,i,u,x,u,-70.4%
CCOC(=O)c1[nH]c2ccc(OC)cc2c1NC(=O)CN1CCc2ccccc2C1,u,u,16.4µM*,u,u,25.9µM*
CCOC(=O)c1c(NC(=O)C(C)N2CCN(C(=O)c3ccco3)CC2)sc2c1CCCC2 (configuration not stated),-17.0%,u,16.4µM*,-26.7%,u,14.6µM*
CCCCn1c(N)c(N(CC(C)C)C(=O)C2CCCN(C(=O)c3ccc(Cl)cc3)C2)c(=O)[nH]c1=O (configuration not stated),12.6%,i,-25.2%,12.6%,i,-16.4%
CCc1nc2ccc(C(=O)NCCCN3CCCC3=O)cn2c1N(C)C(=O)Nc1ccccc1OC,25.3%,i,16.5%,8.5%,i,-2.4%
Cc1cccc(OCCSc2nc3ccc(NC(=O)c4cccs4)cc3s2)c1,x,i,11.6µM*,x,i,16.4µM*
COc1cc(S(=O)(=O)NCc2ccc(F)cc2)ccc1-n1cnnn1,-0.4%,u,-9.9%,17.3%,i,-18.5%
CCc1ccc(CNCc2c(C(=O)O)n(Cc3cccc(F)c3)c3cc(OC)ccc23)cc1,x,i,20.6µM*,x,i,23.1µM*
C[C@@H]1CCCCO[C@@H](CN(C)CC2CC2)[C@@H](C)CN([C@H](C)CO)C(=O)c2cc(N(C)C)ccc2O1,4.0%,i,10.5%,-12.2%,i,22.0%
O=C(Nc1ccon1)c1ccc(Cl)c(S(=O)(=O)N2CCCCC2)c1,-13.6%,u,23.1µM*,-25.8%,i,u
COC(=O)[C@@]1(Cc2ccc(F)cc2)[C@H]2c3cc(C(=O)N(C)C)n(CCCNc4ncc(C(F)(F)F)cc4Cl)c3C[C@H]2CN1C(=O)c1ccccc1,u,18.4µM*,u,u,u,u
SMILES,HT1080-NT tox,KB-V1 cytotox,DT40 TDP1 no CPT,HT1080 IDH1KD tx,KB-3-1 tox,TDP1 cell CPT
CCNC(=S)NN=C1CCC(C(C)(C)C)CC1 (configuration not stated),15.2%,i,18.4µM*,-1.4%,i,u
O=C(Cc1ccc(Br)cc1)Nc1cccc(-c2cn3c(n2)SCC3)c1,-13.4%,8.2µM*,u,u,u,u
COc1ccc2c(c1)OC(C)CN(CC(=O)NCc1cn[nH]c1-c1ccc(F)cc1)C2 (configuration not stated),x,x,-18.6%,x,x,-1.5%[9.04 µM]
Cc1c(Nc2nc3ccccc3nc2N2CCN(c3ccccc3)CC2)c(=O)n(-c2ccccc2)n1C,0.0%,i,14.6µM*,0.6%,i,20.6µM*
COc1ccc(-c2csc(N(CCCN(C)C)C(=O)c3ccccc3Cl)n2)cc1,20.6µM*,u,u,18.4µM*,16.4µM*,u
CCOc1ccc(-c2ncncc2-c2ccccc2OC)c(O)c1,-17.2%,u,23.1µM*,-10.0%,u,13µM*
CCOCc1cnc(C)nc1NCC(=O)c1c(C)[nH]c2ccccc12,-6.1%,i,-21.1%,-9.2%,23.1µM*,-12.7%
O=C(Nc1ccc(C(O)(C(F)(F)F)C(F)(F)F)cc1)c1ccc(Cl)c([N+](=O)[O-])c1,u,u,18.4µM*,23.1µM*,u,11.6µM*
CC(NCC(O)c1ccc([N+](=O)[O-])cc1)C12CC3CC(CC(C3)C1)C2 (configuration not stated),18.4µM*,i,u,23.1µM*,i,u
CCOC(=O)c1sc(Nc2cccc(Cl)c2)nc1C,-27.0%,i,u,u,i,-13.4%
CC(=O)c1ccc(S(=O)(=O)NCCC(=O)NCCc2c[nH]c3ccccc23)cc1,2.1%,i,u,2.0%,i,u
O=C(Nc1ccc(Br)c(C(F)(F)F)c1)c1ccccc1,-0.3%,16.4µM*,23.1µM*,0.4%,i,20.6µM*
C=CCn1c(OCc2ccccc2)n[nH]c1=S,20.7%,i,-23.1%,12.8%,i,5.2%
CCn1c(CNc2ccc(Cl)cc2)nnc1SCCN1CCCCC1,-6.4%,i,18.4µM*,-3.9%,i,20.6µM*
CN(CC(=O)Nc1cc(S(=O)(=O)N2CCCCCC2)ccc1Cl)Cc1ccc2c(c1)OCO2,-1.2%,i,u,-18.7%,u,16.4µM*
COc1ccc(S(=O)(=O)N2CCOCC2)cc1NC(=O)c1cc(C)oc1C,8.6%,i,1.9%,6.1%,i,-2.5%
CC(=O)Nc1ccc(N=c2cc([N+](=O)[O-])cc(Cl)n2O)cc1,-2.4%,u,14.6µM*,u,u,u
